Test [1] deals with Methanococcus maripaludis chaperonin (MmCpn) (UniProt Q6LX38). The test can be described thus: High-Throughput Screening for Modulators of Cytosolic Chaperonin Activity: MmCpn Primary Screen (AID 488978).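 Further: 50 nM MmCpn enzyme hydrolysing 30 µM ATP at 37 °C; 0% is about no effect.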 An outline of the steps:
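MmCpn (50 nM final) was preincubated with compound 5 min at RT, then 30 uM ATP (final) was added and the reaction ran 10 min at 37C. ADP produced was detected by Transcreener HTRF (ex 320 nm; em 590/665 nm).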

Test [2] addresses D(1A) dopamine receptor (Homo sapiens) (UniProt P21728). Briefly: HTS Assay for Allosteric Agonists of the Human D1 Dopamine Receptor: Primary Screen for Potentiators (AID 488982). Further: 0% is about no effect. Put shortly: (§1)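 Calcium flux in an inducible, force-coupled HEK293 Trex D1 line (overnight at 30 C): agonist mode is the 180 s kinetic read after compound; potentiator mode is the following 180 s read after dopamine at EC20.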

The target is the same in test [3]. Briefly: HTS Assay for Allosteric Agonists of the Human D1 Dopamine Receptor: Primary Screen for Antagonists (AID 488983).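 Further: calcium flux response to an EC80 dopamine challenge measured with no-wash dye; on the % scale 0 is the no-effect control and ±100 the full control effect; nearly all actives have a fitted effect of over 65% in size.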 An outline of the steps: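 Calcium-flux read-out in inducible HEK293 T-REx cells expressing D1, dye-loaded 30–90 min at room temperature. Kinetic reads: 180 s after compound (agonist phase), then 180 s after an EC80 dopamine challenge.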
Test [4] is described as follows: Validation screen for small molecules that induce genotoxicity in human embryonic kidney (HEK293T) cells expressing luciferase-tagged ELG1 (AID 493106). Further: 0% is about no effect. An outline of the steps: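 ELG1-luciferase reporter readout (ONE-Glo, 30 min, room temperature) after 16 hr compound treatment at 37 °C of HEK293T cells at 2,000 per well. Rising luminescence flags genotoxic stress.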

Test [5] has as its target Phosphoglycerate kinase, glycosomal (Trypanosoma brucei brucei) (UniProt P07378). Briefly: qHTS Validation Assay to Find Inhibitors of Phosphoglycerate Kinase (AID 504547).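 Further: control wells lack PGK and mark full inhibition.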 An outline of the steps:
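Luminescence end-point (Kinase-Glo Plus, 10 min) after a 60 min room-temperature coupled reaction. GAPDH at 100nM final supplies 1,3-BPG to PGK. Buffer: 100mM TEA pH 7.6, 5mM MgCl2, 0.01% Tween-20. Wells lacking PGK served as controls.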
(Quantitative high-throughput screening tests each substance at several concentrations.)

Test [6] has as its target phosphoglycerate mutase (Leishmania major) (UniProt Q4Q090). The test can be described thus: qHTS Validation Assay to Find Inhibitors of Phosphoglycerate Mutase (AID 504548).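 Further: end-point luminescence from Kinase-GloPlus after the PGAM reaction; series mostly up to about 58 µM; on the % scale 0 is the no-effect control and ±100 the full control effect.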 To be noted: Potency: inhibition qHTS. An outline of the steps: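 Inhibition of L. major PGAM was assessed by Kinase-GloPlus luminescence following a 45-minute room-temperature reaction with enzyme at 1.25nM final.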

The target of test [7] is Ubiquitin carboxyl-terminal hydrolase 1 (Homo sapiens) (UniProt O94782). The test can be described thus: Inhibitors of USP1/UAF1: Pilot qHTS (AID 504865). Further: nearly all actives have a fitted effect of over 35% in size. Further: potency means the concentration at half of the fitted maximal effect. Put shortly: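 USP1/UAF1 complex (1nM) preincubated with compound 15 min at room temperature, then Ub-Rho substrate (150nM final) added. Fluorescence read kinetically at 480/540 nm, 6 reads every 60 seconds. Buffer: 50mM HEPES pH 7.8, 0.5mM EDTA, 0.1 mg/ml BSA, 1mM TCEP, 0.01% Tween-20.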

Test [8] can be described thus: qHTS for Inhibitors of ATXN expression: Validation of Cytotoxic Assay (AID 588349). Further: on the % scale 0 is the no-effect control and ±100 the full control effect. Put shortly:
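Cytotoxicity counter-screen: ATP-based luminescent viability (CellTiter Glo) after 72 hr exposure of HEK293 cells to a compound titration at 37 degrees C.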

In test [9] the target is ATPase family AAA domain-containing protein 5 (Homo sapiens) (UniProt Q96QE3). The test can be described thus: Validation screen for small molecules that inhibit ELG1-dependent DNA repair in human embryonic kidney (HEK293T) cells expressing luciferase-tagged ELG1 (AID 493107).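 Further: series mostly up to about 46 µM; on the % scale 0 is the no-effect control and ±100 the full control effect; inhibitors lower the ELG1-luciferase luminescence signal; nearly all actives have a fitted effect of over 70% in size.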 Put shortly:
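Luciferase read-out, ONE-Glo, 30 min at room temperature, follows 16 h co-exposure at 37 C of compound and the DNA-damaging agent 5-fluorouridine. Cells: HEK293T with ELG1-luciferase fusion, 2,000 per well, DMSO as vehicle.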

A short description of test [10]: Nrf2 qHTS screen for inhibitors: Validation (AID 493153; active means well fitted inhibition curve with a large enough effect in the main read-out, with a control signal flat, not every such curve was filed as active). To be noted: Potency: luciferase luminescence; viability change: measured here: cytotoxicity max response. Put shortly: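 Concentration-response on A549 ARE_Fluc reporter cells exposed 18-24 h at 37 C, 5% CO2. Cytotoxicity read first by CellTiter-Fluor fluorescence (Ex 405/Em 525), then Nrf2 inhibition by BugLite luminescence after 15 min.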

Test [11] concerns the target Peptidyl-prolyl cis-trans isomerase NIMA-interacting 1 (Homo sapiens) (UniProt Q13526). The test can be described thus: qHTS Validation Assay to Find Inhibitors of Pin1 (AID 504536; active means well fitted inhibition curve with a large enough effect in the polarisation, with a control signal flat, not every such curve was filed as active; the % refers to the polarisation; further: potency means the concentration at half of the fitted maximal effect). Put shortly:
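Fluorescence polarization competition: compounds (titration) displace HiFluor-488-labeled Pin1-1b peptide from Pin1 (0.3 uM final) in pH 7.5 HEPES buffer with DTT, 10 min at room temperature; %Activity normalized to no-enzyme wells, curves fitted.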

The target in test [12] is D(1A) dopamine receptor (Homo sapiens) (UniProt P21728). Briefly: HTS Assay for Allosteric Agonists of the Human D1 Dopamine Receptor: Primary Screen for Agonists (AID 488981). Further: potency means the concentration at half of the fitted maximal effect. On activation: 0% is about no effect. Put shortly: as §1
Test [13] in a line: qHTS for Inhibitors of Cell Surface uPA Generation: Validation Assay (AID 493164).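 Further: RAW 264.7 macrophage cells exposed to compound for 18 h; 0% is about no effect.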 Put shortly:
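ATP-Lite luminescence read-out: ATP remains high when uPA activity-dependent LF translocation into the cytoplasm is blocked. RAW 264.7 cells, 18 h compound exposure at 37 C; 7-point titration, 2.45 nM to 38.3 uM final.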

Test [14] deals with ATP-dependent 6-phosphofructokinase (Trypanosoma brucei brucei) (UniProt O15648). The test can be described thus: qHTS Assay to Find Inhibitors of T. brucei phosphofructokinase: hit validation (AID 492961).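 Further: luminescence reports ADP formed as PFK phosphorylates fructose-6-phosphate with ATP; series mostly up to about 51 µM; on the % scale 0 is the no-effect control and ±100 the full control effect.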 Put shortly:
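ADP-Glo luminescence read-out of ADP formed by 1.25 nM PFK from 0.1 mM ATP and 0.5 mM F6P (TEA pH 8.0, 45 min, RT). Compounds titrated; activity normalized to no-enzyme and full-enzyme controls.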

In test [15] the target is Transient receptor potential cation channel subfamily V member 1 (Homo sapiens) (UniProt Q8NER1). Briefly: HTS Assay for Compounds that Act as Enhancers of the Vanilloid Receptor 1 (AID 488979). Further: 0% is about no effect. Put shortly: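 Calcium influx kinetics via Fluo-8 (480/520 nm) in TRPV1-expressing cells, 2000/well cultured overnight at 35.5C. Compound-alone read 3 min (agonist phase), followed by EC20 capsaicin challenge for 2 min (enhancer phase).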

In test [16] the target is Thyrotropin receptor (Homo sapiens) (UniProt P16473). Briefly: qHTS Assay for Antagonists of the Thyroid Stimulating Hormone Receptor (AID 488980). Further: series mostly up to about 58 µM; 0% is about no effect. Put shortly: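 HEK293 cells transfected with human TSHR, suspended in HEPES-buffered HBSS with 70 uM RO 20-1724, were treated with compounds plus TSH at EC80 (4 nM final). cAMP was measured by competitive HTRF (cryptate anti-cAMP antibody, cAMP-d2 acceptor).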

Test [17] concerns the target Thyrotropin-releasing hormone receptor (Homo sapiens) (UniProt P34981). The test can be described thus: qHTS for Small Molecule Agonists and Allosteric Enhancers of Human TRH Receptor: Validation Screen for Agonists (AID 493127;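 active means calcium activation more than 3 SD above the typical response in the agonist read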;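 further: intracellular calcium rise by fluo-8 fluorescence before TRH EC20 addition; 0% is about no effect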). To be noted: TRH receptor agonist cell assay; at 2 µM; stronger effect = higher value. An outline of the steps: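 Compound-evoked intracellular calcium release in fluo-8-loaded TRHR cells, read kinetically on FDSS (Ex 480/Em 530, 1 s/cycle) after 23 nL pintool transfer. Agonist phase preceded 10 nM TRH EC20 addition.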

Test [18] has as its target Galactokinase (Homo sapiens) (UniProt P51570). Briefly: qHTS Validation Assay for Inhibitors of Human Galactokinase (GALK) (AID 493189). Further: 0% is about no effect. Put shortly: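 GALK (5 nM) with 35 uM ATP and 100 uM galactose in HEPES pH8.0, MgCl2, NaCl, DTT, BSA; 1 h at room temperature. Residual ATP read by Kinase-Glo Plus luminescence after 10 min.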
Test [19] can be described thus: Validation screen for small molecules that induce DNA re-replication in SW480 colon adenocarcinoma cells (AID 504364). Further: 0% is about no effect. An outline of the steps:
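Image-based DNA content read-out: Hoechst stain 40 min, total nuclear fluorescence intensity (ex 405 nm, em 500-530 nm) after 48 h compound exposure of 250 SW480 cells/well at 37 C, 5% CO2, versus DMSO vehicle.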

Records with an inconclusive call do not appear. The source made the active and inactive calls. Unless noted, the call rests on the fitted dose curve; in most records, active means well fitted curve in the direction sought with a large enough effect; inconclusive means small, poorly fitted or top-dose-only effect, or another doubt; inactive means no such curve, though single readings can be large; an effect the other way counts as inactive or inconclusive.

Peptidyl-prolyl cis-trans isomerase NIMA-interacting 1 (Homo sapiens), sequence (Q13526 whole entry, looked up): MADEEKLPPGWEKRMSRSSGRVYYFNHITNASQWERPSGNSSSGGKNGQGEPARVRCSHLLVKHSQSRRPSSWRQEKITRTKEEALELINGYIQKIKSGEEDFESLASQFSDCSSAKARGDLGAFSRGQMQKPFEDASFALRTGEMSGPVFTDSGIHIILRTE
D(1A) dopamine receptor (Homo sapiens), sequence (P21728 whole entry, looked up): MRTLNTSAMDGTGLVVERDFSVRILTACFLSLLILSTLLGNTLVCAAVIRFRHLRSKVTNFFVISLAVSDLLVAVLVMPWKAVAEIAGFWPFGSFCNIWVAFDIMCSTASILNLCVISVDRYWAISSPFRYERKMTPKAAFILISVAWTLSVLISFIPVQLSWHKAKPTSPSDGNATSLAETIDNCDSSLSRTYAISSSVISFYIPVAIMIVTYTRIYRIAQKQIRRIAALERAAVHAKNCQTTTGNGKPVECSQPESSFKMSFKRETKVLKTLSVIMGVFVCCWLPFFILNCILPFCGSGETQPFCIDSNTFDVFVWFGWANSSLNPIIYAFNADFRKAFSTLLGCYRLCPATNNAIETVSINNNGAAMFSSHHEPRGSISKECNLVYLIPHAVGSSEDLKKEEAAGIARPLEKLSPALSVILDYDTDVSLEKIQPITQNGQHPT
ATPase family AAA domain-containing protein 5 (Homo sapiens), sequence (Q96QE3 whole entry, looked up, the tested form may be a part): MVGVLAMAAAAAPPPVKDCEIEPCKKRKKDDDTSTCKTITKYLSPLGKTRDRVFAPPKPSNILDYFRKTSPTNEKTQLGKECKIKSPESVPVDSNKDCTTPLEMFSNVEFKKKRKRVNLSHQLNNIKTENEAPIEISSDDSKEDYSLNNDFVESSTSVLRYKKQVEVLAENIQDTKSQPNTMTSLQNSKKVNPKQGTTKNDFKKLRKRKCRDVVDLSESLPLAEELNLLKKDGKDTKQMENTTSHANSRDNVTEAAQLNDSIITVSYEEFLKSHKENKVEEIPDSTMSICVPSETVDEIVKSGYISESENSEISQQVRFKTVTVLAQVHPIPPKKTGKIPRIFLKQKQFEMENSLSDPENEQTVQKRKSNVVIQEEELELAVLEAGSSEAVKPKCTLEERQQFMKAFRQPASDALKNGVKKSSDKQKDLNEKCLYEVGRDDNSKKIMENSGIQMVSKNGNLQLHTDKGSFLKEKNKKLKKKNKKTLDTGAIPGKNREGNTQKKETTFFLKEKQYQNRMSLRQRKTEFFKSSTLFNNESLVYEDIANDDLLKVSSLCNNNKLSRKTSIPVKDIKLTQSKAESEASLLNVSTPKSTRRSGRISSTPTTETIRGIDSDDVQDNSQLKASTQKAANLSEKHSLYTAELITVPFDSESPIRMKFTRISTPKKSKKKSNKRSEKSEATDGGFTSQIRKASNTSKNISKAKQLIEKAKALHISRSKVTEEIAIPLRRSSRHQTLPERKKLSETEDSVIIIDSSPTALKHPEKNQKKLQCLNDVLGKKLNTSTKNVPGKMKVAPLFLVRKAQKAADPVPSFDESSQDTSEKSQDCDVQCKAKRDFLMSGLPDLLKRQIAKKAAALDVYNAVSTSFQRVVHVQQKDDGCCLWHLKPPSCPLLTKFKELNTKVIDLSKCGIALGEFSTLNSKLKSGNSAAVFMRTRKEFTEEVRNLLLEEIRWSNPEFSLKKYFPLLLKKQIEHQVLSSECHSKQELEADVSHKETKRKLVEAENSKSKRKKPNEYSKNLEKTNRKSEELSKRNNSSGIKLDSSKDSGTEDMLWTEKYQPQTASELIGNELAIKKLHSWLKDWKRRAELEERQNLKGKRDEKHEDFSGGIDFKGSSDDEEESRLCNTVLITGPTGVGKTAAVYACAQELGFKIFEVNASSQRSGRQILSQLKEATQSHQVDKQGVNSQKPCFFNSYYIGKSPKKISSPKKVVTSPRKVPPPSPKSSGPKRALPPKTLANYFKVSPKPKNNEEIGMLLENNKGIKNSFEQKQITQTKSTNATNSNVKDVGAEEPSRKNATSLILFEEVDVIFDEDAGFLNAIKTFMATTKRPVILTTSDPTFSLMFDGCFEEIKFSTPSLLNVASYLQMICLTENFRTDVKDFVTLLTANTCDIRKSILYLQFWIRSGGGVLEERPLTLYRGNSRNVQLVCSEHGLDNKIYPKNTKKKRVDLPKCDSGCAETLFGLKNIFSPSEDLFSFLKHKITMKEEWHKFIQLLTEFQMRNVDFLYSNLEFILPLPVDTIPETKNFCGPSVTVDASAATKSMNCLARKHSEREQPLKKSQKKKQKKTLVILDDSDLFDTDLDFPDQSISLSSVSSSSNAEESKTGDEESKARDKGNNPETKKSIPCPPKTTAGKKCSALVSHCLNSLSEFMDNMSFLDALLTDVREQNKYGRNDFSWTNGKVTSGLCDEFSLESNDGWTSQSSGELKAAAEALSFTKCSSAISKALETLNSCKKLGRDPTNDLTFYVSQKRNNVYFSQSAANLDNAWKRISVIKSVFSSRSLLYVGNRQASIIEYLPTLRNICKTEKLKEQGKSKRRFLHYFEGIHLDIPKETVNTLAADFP
phosphoglycerate mutase (Leishmania major), sequence (Q4Q090 1-553): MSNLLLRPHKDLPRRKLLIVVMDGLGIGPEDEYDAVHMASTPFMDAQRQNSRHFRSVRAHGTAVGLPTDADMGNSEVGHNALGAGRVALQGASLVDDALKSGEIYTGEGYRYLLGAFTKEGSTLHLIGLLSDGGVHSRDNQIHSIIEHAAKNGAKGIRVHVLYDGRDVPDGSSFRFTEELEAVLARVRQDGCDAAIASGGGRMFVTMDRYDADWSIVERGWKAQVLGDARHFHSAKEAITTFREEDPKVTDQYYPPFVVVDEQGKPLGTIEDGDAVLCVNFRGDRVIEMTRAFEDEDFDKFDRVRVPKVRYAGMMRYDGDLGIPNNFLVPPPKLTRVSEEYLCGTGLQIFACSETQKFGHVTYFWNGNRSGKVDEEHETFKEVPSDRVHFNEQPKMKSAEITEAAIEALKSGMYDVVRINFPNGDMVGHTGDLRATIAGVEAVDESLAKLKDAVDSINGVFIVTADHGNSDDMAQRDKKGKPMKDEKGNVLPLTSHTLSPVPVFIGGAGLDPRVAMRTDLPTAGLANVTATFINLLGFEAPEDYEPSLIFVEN
Methanococcus maripaludis chaperonin (MmCpn), sequence (Q6LX38 1-543): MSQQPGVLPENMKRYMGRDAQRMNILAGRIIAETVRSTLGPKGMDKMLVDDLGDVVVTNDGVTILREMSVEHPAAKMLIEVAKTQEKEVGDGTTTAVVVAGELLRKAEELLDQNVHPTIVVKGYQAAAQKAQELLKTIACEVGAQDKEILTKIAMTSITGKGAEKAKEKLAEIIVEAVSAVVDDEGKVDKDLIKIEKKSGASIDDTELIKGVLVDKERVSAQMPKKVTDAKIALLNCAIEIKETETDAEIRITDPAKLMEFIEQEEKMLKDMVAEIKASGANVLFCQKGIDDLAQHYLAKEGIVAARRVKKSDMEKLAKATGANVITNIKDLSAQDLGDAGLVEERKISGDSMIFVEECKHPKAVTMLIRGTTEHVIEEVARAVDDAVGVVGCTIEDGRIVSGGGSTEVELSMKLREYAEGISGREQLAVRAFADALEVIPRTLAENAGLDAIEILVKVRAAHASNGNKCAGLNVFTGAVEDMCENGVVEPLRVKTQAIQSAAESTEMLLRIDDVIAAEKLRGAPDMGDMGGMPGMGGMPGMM
Phosphoglycerate kinase, glycosomal (Trypanosoma brucei brucei), sequence (P07378 whole entry, looked up): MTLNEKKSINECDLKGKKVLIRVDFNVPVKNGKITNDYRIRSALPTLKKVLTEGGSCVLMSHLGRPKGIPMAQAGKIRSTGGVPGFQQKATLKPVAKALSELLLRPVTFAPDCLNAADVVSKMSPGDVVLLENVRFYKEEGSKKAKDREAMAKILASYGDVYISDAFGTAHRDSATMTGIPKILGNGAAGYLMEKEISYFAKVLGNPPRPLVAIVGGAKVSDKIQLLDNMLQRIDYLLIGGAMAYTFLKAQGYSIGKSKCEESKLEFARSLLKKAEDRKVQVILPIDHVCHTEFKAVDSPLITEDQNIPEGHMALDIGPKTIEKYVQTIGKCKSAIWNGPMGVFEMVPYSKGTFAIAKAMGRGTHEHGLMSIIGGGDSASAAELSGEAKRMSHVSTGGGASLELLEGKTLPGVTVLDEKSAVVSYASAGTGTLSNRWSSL
Ubiquitin carboxyl-terminal hydrolase 1 (Homo sapiens), sequence (O94782 whole entry, looked up): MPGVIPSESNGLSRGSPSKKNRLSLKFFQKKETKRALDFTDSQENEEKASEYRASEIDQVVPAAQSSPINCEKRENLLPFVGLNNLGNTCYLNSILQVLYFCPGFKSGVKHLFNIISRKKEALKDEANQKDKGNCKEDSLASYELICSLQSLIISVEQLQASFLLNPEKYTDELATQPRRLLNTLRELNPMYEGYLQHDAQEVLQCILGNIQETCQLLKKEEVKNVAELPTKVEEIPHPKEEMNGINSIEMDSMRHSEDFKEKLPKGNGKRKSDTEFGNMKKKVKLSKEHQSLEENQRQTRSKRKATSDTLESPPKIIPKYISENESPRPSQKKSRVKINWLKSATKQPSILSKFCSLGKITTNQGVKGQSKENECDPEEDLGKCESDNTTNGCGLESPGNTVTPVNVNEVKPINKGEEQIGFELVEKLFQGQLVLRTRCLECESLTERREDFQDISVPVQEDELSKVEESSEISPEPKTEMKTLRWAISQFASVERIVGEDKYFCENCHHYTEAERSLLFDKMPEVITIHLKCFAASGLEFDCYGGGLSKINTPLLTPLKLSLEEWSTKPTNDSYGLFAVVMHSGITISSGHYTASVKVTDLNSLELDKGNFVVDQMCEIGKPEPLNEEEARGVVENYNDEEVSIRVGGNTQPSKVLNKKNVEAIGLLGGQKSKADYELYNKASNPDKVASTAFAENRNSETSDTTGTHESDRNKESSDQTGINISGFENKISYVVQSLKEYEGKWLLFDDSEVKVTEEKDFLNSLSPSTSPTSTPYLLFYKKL

For `C[N+](C)(C)CCOP(=O)(O)OP(=O)([O-])OC[C@H]1O[C@@H](n2ccc(N)nc2=O)[C@H](O)[C@@H]1O`, in test [1], the molecule was classed as inactive. In addition, the Potency result in test [2], in test [3], in [4], in test [5], in [6] and in test [7] was “inactive” in each case. For the same molecule, the Potency entry in [8] is “inactive”.
With `O=C(O)CC1CC(c2ccccc2)=NO1` (centres undefined), in test [1], the molecule was classed as inactive. Moreover, the Potency result in [2], in test [3], in test [4], in [9], in [10] and in test [11] was “inactive” each time. Besides, the Potency entry in test [5], in [6], in [7] and in test [8] was “inactive” throughout. Also, the viability change in [10] worked out at 12.6%.
Consider `C=CC(=O)c1ccc(CCCCCC)cc1`, for which, in test [1], the outcome was inactive. For the same molecule, the Potency result in test [12], in test [2], in [4], in test [10], in test [11] and in test [5] was “inactive” in each case. Further, the Potency result in [6] and in test [8] was “inactive” in each case. Besides, in test [10], the viability change is -13%. Further, the Potency in test [7] is 56.2 µM (active).
On to `Cc1cc(NC2CCCCC2)nc(-n2nc(C)cc2C)n1`, for which the outcome in test [1] and in test [13] was inactive. Also, the Potency result in test [2], in [4], in [10], in [11], in [5] and in test [6] was “inactive” each time. Besides, the Potency entry in test [7] and in test [8] was “inactive” in each case. In addition, in test [10], the viability change is -6.43%.
Regarding `CC(N)C(=O)OC(C)(C)Cc1ccc(Cl)cc1` (centres undefined), the molecule was classed as inactive in test [1] and in test [13]. The Potency result in test [2], in [3], in test [4], in [10], in test [11] and in [5] was “inactive” each time. Also, the Potency result in test [6], in [7] and in test [8] was “inactive” throughout. Further, the viability change in test [10] is 7.67%.
As to `CC(C)ON([C@@H](C(=O)NO)C(C)C)S(=O)(=O)c1ccc(-c2ccccc2)cc1`, the result in test [1] and in test [13] was inactive. Besides, the Potency result in [2], in test [3], in test [4], in [11], in [5] and in [6] was “inactive” each time.
`CC1OC1P(=O)(O)O` (centres undefined): the outcome in test [1] and in [14] was inactive. Further, the Potency entry in test [2], in test [3], in [4], in test [9], in test [10] and in test [5] was “inactive” each time. For the same molecule, the Potency entry in [8] was “inactive”. Also, in test [10], the viability change was 11.8%.
`Nc1nc(Cl)nc2c1ncn2[C@@H]1O[C@H](COP(=O)(O)OP(=O)(O)OP(=O)(O)O)[C@@H](O)[C@H]1O`: in test [1], the result was inactive. Further, the Potency is 0.891 µM (active) in [12] and 30.1 µM (active) in test [11]. Moreover, the Potency entry in test [2], in [9], in [10], in test [5], in test [7] and in test [8] was “inactive” each time. Also, the viability change in test [10] was found to be 3.12%.
In the case of `O=C1NC(=O)/C(=C/c2ccc(-c3ccc(F)cc3O)o2)S1`, in test [1], the molecule was classed as inactive. Also, the Potency entry in test [2], in [11], in test [5] and in [8] was “inactive” in each case. Moreover, the Potency in [7] is 44.7 µM (active).
Consider `CN1CCN(c2cc3c(nn2)Oc2ccccc2N3C)CC1`, for which, in test [14], the molecule was classed as inactive.
With `CN[C@H](CC(C)C)C(=O)N[C@H]1C(=O)N[C@@H](CC(N)=O)C(=O)N[C@H]2C(=O)N[C@H]3C(=O)N[C@H](C(=O)N[C@H](C(=O)O)c4cc(O)cc(O)c4-c4cc3ccc4O)[C@H](O)c3ccc(c(Cl)c3)Oc3cc2cc(c3O[C@@H]2O[C@H](CO)[C@@H](O)[C@H](O)[C@H]2O[C@H]2C[C@](C)(N)[C@H](O)[C@H](C)O2)Oc2ccc(cc2Cl)[C@H]1O`, the result in test [15] and in test [16] was inactive. The activation in test [17] is -0.312% (inactive). In addition, the Potency result in [18] and in [19] was “inactive” in each case.

(Values after PubChem BioAssay (NCATS).)
